# Results as given in paper PMC4552634, “A New Set of Chemical Starting Points with Plasmodium falciparum Transmission-Blocking Potential for Antimalarial Drug Discovery” (PLoS ONE, 2015).
# The campaign covered roughly 13,000 compounds. About 3,200 (25%) showed an effect of 50% or more. The list shows a part of the results.
# System: P. falciparum stage V gametocytes
# Design: BacTiter-Glo ATP luminescence viability of purified stage V gametocytes in 384-well plates, per cent inhibition versus DMSO
# Conditions: 48 h, 5 µM; inhibitor
row,Compound,% Inhibition [%]
1,O=C1Nc2cccc3c2C1(CCCCN1CC=C(c2c[nH]c4ncccc24)CC1)CCC3 (centres unmarked) [TCMDC-140506],-6.886
2,CCN(CC)CCCNc1cc[n+]([O-])c2cc3ccccc3cc12 [TCMDC-124146],-26.87
3,CC(=O)Oc1c(C2CCN(CCCCNC(=O)c3ccc(-c4ccc(C#N)cc4)cc3)CC2)ccc2c1CCCC2 [TCMDC-138650],-28.73
4,O=C(NC1CCN(c2ccc(F)cc2[N+](=O)[O-])CC1)c1cccs1 [TCMDC-133786],14.81
5,CCN1CCN(Cc2c(O)ccc3c(=O)c(Oc4cc(C)cc(C)c4)c(C(F)(F)F)oc23)CC1 [TCMDC-125696],11.78
6,O=C(/C=C/c1ccc(Cl)c(Cl)c1)NCCCCCN1CCCC(CNC(=O)Nc2ccc(Oc3ccccc3)cc2)C1 (centres unmarked) [TCMDC-139522],54.61
7,O=C(CSc1nc2ccccc2c(=O)n1C1CC1)Nc1cc(C(F)(F)F)ccc1Cl [TCMDC-123578],-84.13
8,Cc1cccc2nc(-c3ccc(-c4ccc(CN5CCCCC5)cc4)s3)[nH]c12.O=C(O)C(F)(F)F [TCMDC-133902],-19.5
9,CC(C)(C)c1ccc(CN(C[C@@H](O)CNS(=O)(=O)c2cc(Cl)cc(Cl)c2)C(C)(C)C)cc1 [TCMDC-135386],-63.29
10,Cn1ncc2c3c(CCN4CCC(NCc5cc6c(cn5)OCC6)CC4)c(Cl)cnc3ccc21 [TCMDC-136024],-18.24
11,c1ccc(-c2ccc3c(Nc4ccc5[nH]ncc5c4)ccnc3c2)nc1 [TCMDC-138199],108.3
12,COc1ccc2ncc(F)c([C@H](O)CN3CCC(NCc4ccc5c(c4)OCCO5)CC3)c2c1 [TCMDC-135828],-2.76
13,CCCNCc1ccc(-c2ccc(CN(CCOC)C(=O)c3cccc(C#N)c3)cc2)nc1 [TCMDC-141538],90.8
14,Cc1[nH]c(C)c(-c2ccc(OCc3cc(C(F)(F)F)cc(C(F)(F)F)c3)nc2)c(=O)c1Br [TCMDC-135815],65.31
15,COc1cccc(C(=O)NC(c2ccc(Cl)cc2Cl)c2cc(Cl)c3cccnc3c2O)c1 (centres unmarked) [TCMDC-124342],31.32
16,Cc1ccc(NC(=O)c2ccc3ncccc3c2)cc1OC1CCN(Cc2ccc(F)cc2)CC1 [TCMDC-133747],-16.12
17,Cc1cc(N[C@@H](CC(C)C)C(=O)NCc2cccc(F)c2)nc(NCCc2ccccc2)n1 [TCMDC-134870],54.62
18,O=S(=O)(Nc1ccc(CCN2CCC(N3CCCCC3)CC2)cc1)c1ccc(Cl)cc1 [TCMDC-134078],45.94
19,Cc1ccc(NC(=O)Nc2ccccc2F)cc1-c1ccc(C(=O)Nc2ccncc2)cc1 [TCMDC-133706],-10.32
20,Cc1cc2ccc(CNCCc3ccccc3Br)cc2nc1N [TCMDC-138094],34.17
21,O=C(CCc1cccnc1)Nc1cccc(-c2ccc(-c3nc4cc(C(F)(F)F)ccc4[nH]3)s2)c1 [TCMDC-132147],0.1764
22,Cc1ccc(Nc2nccc(N(C)c3ccc4c(c3)nc(NC(=O)Cc3ccc(Cl)c(Cl)c3)n4C)n2)cc1S(N)(=O)=O [TCMDC-141965],-9.254
23,CNC(=O)c1ccccc1Nc1cc(Nc2cc(OC)ccn2)ncc1Cl [TCMDC-135054],-20.04
24,CNC(=O)CSc1nnc(-c2ccc(C)cc2)c(-c2ccc(C)cc2)n1 [TCMDC-123901],5.321
25,CN1CCC(NCc2ccc(-c3ccc(C(F)(F)F)cc3)cc2)CC1 [TCMDC-141094],-30.31

row,Compound,% Inhibition [%]
1,COc1ccc2nccc(NC(=O)C3(O)CCC(NCc4ncc5c(c4Cl)OCCO5)CC3)c2n1 (centres unmarked) [TCMDC-141562],2.096
2,CN(C)CCN(Cc1ccccc1-c1ccc(CNCCc2ccccc2)cc1)C(=O)NC1CCCCC1 [TCMDC-140626],107.8
3,CN1CCCC(CN2CCN(Cc3ccc(-c4ccc(-c5nc6ccccc6[nH]5)cc4)cc3)CC2)C1.O=C(O)C(F)(F)F (centres unmarked) [TCMDC-133903],95.28
4,Fc1ccc(Nc2ccnc3cc(-c4ccc(CNCCN5CCOCC5)o4)ccc23)c(Cl)c1 [TCMDC-138451],28.52
5,C=CCOC(=O)N1CCC(CNCc2cccc(-c3ccc(-c4nc5ccccc5[nH]4)s3)c2)C1.O=C(O)C(F)(F)F (stereo not drawn) [TCMDC-133036],38.09
6,CC(C)Nc1nc(NCCc2cnc[nH]2)nc(NCc2ccc(Cl)c(Cl)c2)n1 [TCMDC-139747],6.944
7,Cc1cc(I)ccc1Nc1nc2nonc2nc1Nc1ccc(I)cc1C [TCMDC-124083],56.47
8,CN1CCN(CC(=O)Nc2ccc(-c3ccc(-c4nc5ccccc5[nH]4)cc3)cc2)CC1 [TCMDC-136979],-9.366
9,c1ccc(-c2cc(NCCNc3cc(-c4ccccc4)nc4ccccc34)c3ccccc3n2)cc1 [TCMDC-137986],24.95
10,CCCC(C)NC(=O)C(N)Cc1cccc(I)c1 (centres unmarked) [TCMDC-141272],-22.86
11,CCCCN(CCCC)CCCCNc1c2ccc(Cl)cc2nc2ccc(OC)cc12 [TCMDC-137460],99.56
12,COc1ccc2nc3cc(Cl)ccc3c(NCCCCN)c2c1 [TCMDC-137526],92.71
13,N#Cc1ccc(OCCN(Cc2ccccc2C(F)(F)F)c2ccc(C#N)c(C(F)(F)F)c2)cc1 [TCMDC-132799],28.83
14,CCOc1cccc2nc(NCCCNCc3ccc(Cl)c(Cl)c3)cc(NCCCNCc3ccc(Cl)c(Cl)c3)c12 [TCMDC-139413],102.1
15,NC(N)=Nc1nc(-c2cccc(NC(=O)C(F)(F)F)c2)cs1 [TCMDC-137441],-3.219
16,COc1cc(Cc2cnc(N)nc2N)cc(OCCCCCC(=O)O)c1OC [TCMDC-137677],-23.13
17,COc1ccc(Br)cc1/C=C/C(=O)Nc1cccc(C2CCN(C)CC2)c1 [TCMDC-133709],17.69
18,O=C(Nc1ccccc1Cl)c1cc2ccccc2cc1O [TCMDC-123494],9.579
19,CCC(C)OC(=O)C1=C(C)NC2=C(C(=O)CC(c3ccc(OC)c(OC)c3)C2)C1c1ccc(O)cc1 (centres unmarked) [TCMDC-125619],13.43
20,Cc1cccc(-c2ccc(CNC3CCN(CC4Cn5c(=O)ccc6ccc(F)c4c65)CC3)cn2)c1 (stereo not drawn) [TCMDC-134413],-59.7
21,CC(C)CN1CCC(N(C)c2cc(NC(=O)c3cccc(F)c3)ccn2)CC1 [TCMDC-135022],-32.51
22,COc1ccc2[nH]cc(C3=CCN(CC4CC4C(=O)c4ccccc4)CC3)c2n1 (stereo not drawn) [TCMDC-136871],-1.485
23,CN1CCC(C(=O)Nc2ccc(-c3cccc(-c4nc5ccc(C(F)(F)F)cc5[nH]4)c3)cc2)CC1 [TCMDC-132188],-24.87
24,Cc1ccc(F)c(C(=O)Nc2cccc(-c3nn4ccccc4c3-c3ccnc(Nc4cccc(F)c4)n3)c2)c1F [TCMDC-135846],-36.31
25,CCOc1ccc(-c2nc(NC(=O)Cc3cccc(OC)c3)sc2C)cc1 [TCMDC-123618],-21.09

row,Compound,% Inhibition [%]
1,COc1cc(C)nc2ccc(NC(=O)Nc3cccc4ccccc34)cc12 [TCMDC-139397],-27.18
2,COc1ccc(CN(C)CCCOc2ccc(NC(=O)c3cccc4c(=O)c5cccc(C)c5[nH]c34)cc2)cc1OC [TCMDC-131850],23.76
3,O=C(/C=C/c1ccc(Cl)c(Cl)c1)NCCCCCN1CCC(NC(=O)Nc2ccc([N+](=O)[O-])cc2)CC1 [TCMDC-135719],-1.594
4,COCCN(C)CCCOc1cc2c(cc1OC)ncn2-c1cc(OCc2ccccc2C(F)(F)F)c(C(N)=O)s1 [TCMDC-135214],33.23
5,CCCCCCN1CCC(CNCc2cccc(Cl)c2)CC1 [TCMDC-141678],45.32
6,O=C(Nc1ccc(N2CCN(Cc3ccccc3Cl)CC2)cc1)c1ccc([N+](=O)[O-])o1 [TCMDC-125230],2.358
7,CCNc1cc(C(=O)N[C@@H](Cc2ccccc2)[C@H](O)CNC(C)Cc2cccc(Cl)c2)cc(N2CCCCS2(=O)=O)c1 (stereo partly drawn) [TCMDC-135412],76.43
8,CS(=O)(=O)c1ccc(CCNCc2ccc(-c3ccc(CN(C(=O)C4CC(=O)c5ccccc54)C4CCN(Cc5ccccc5)CC4)cc3)nc2)cc1 (stereo not drawn) [TCMDC-141605],41.88
9,CCCCc1ccc2[nH]c(NC(=O)OC)nc2c1 [TCMDC-131798],-12.96
10,CCCC(C)Nc1nc(C)cc(N[C@@H](CC(C)C)C(=O)Nc2ccc(OC)cc2)n1 (stereo partly drawn) [TCMDC-134896],-21.51
11,CS(=O)(=O)Cc1ccc(Nc2nccc(NC3CCN(c4nccc(C(F)(F)F)n4)CC3)n2)cc1 [TCMDC-134397],7.117
12,CC(=O)Nc1ccc(C(=O)Nc2ccc(-c3cccc(-c4nc5ccc(F)cc5[nH]4)c3)cc2)cn1 [TCMDC-136822],-42.62
13,O=C(Nc1nc(-c2ccccn2)cs1)c1ccccc1COc1ccccc1 [TCMDC-125336],64.14
14,Cc1cccc2nc(-c3ccc(-c4ccc(NC(=O)c5cncn5C)cc4)s3)[nH]c12 [TCMDC-137067],9.475
15,CN1CCCC(CN2CCN(Cc3cccc(-c4csc(-c5nc6ccccc6[nH]5)c4)c3)CC2)C1 (centres unmarked) [TCMDC-133913],1.76
16,COc1cc(C(=O)N2CCOC(CCN3CCC(Cc4ccc(F)cc4)CC3)(c3ccc(Cl)c(Cl)c3)C2)cc(OC)c1OC (centres unmarked) [TCMDC-135568],-27.28
17,CCCCNCc1ccc(-c2nc(CN(CCCn3ccnc3)C(=O)Nc3ccc(CC)cc3)cs2)cc1 [TCMDC-141639],61.14
18,O=C(Cc1c(-c2ccccc2)[nH]c2ccccc12)NC1CCC(CN2CCC(c3c[nH]c4ccccc34)CC2)CC1 (centres unmarked) [TCMDC-139909],71.88
19,O=C(/C=C/c1ccc(Cl)c(Cl)c1)NCCCCCN1CCC(C(=O)Nc2ccc(Cl)cc2)CC1 [TCMDC-136116],-21.25
20,COc1ccc(CN(C)CCCc2ccc(NC(=O)c3cc4ccccc4[nH]3)cc2)cc1OC [TCMDC-131855],-11.14
21,O=C(NCCCCN1CCC(c2ccc3c(c2OCCO)CCCC3)CC1)c1sc(-c2ccc(C(F)(F)F)cc2)nc1CO [TCMDC-138776],39.12
22,COc1c(C=NNc2nc(Nc3ccccc3)nc(Nc3ccccc3)n2)ccc(Br)c1O [TCMDC-125800],79.97
23,O=C(CN1C(=O)CC1S(=O)(=O)Cc1ccco1)NCCCCCCc1ccc(F)cc1 (stereo not drawn) [TCMDC-139032],21.56
24,Cc1ccc(NC(=O)N2CCCN(CCCCCNC(=O)/C=C/c3ccc(Cl)c(Cl)c3)CC2)cc1 [TCMDC-135744],-49.55
